This is a sample that favours compounds with a hit; in the whole collection about 0.86% have one here.
TLR4 MyD88 comp = inhibitors of TLR4-MyD88 association in cells, primary screen, cell-based, HeLa CL3-4, BLA complementation, FRET ratio; Toll-like receptor 4 (Homo sapiens) + Myeloid differentiation primary response protein …; HeLa CL3-4 TLR4/MyD88 BLA complementation; inhibition, % at 8.4 µM; hit rate 0.18% among 200,000; AID 861, 2007; in the data active means inhibition above about 25%;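 further: 0% = vehicle and 100% = reference inhibitor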
TLR9-MyD88 inh = inhibitors of TLR9-MyD88 association in cells, primary screen, cell-based, CHO, BLA complementation, fluorescence. Toll-like receptor 9 (Homo sapiens) + Myeloid differentiation primary response protein …. CCF4 FRET ratio. inhibition, % at 4.98 µM. hit rate 0.21% among 340,000;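 active means inhibition above the mean over all tested compounds plus 3 SD, cut at about 21% in these data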;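 further: 0% = DMSO only wells and 100% = clavulanate BLA inhibitor control wells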
NOD2 RIPK2 PPI = NOD2-RIPK2 binding disruptors in cells, primary screen, fluorescence, CHO cells, BLA complementation | hit rate 0.38% among 360,000 | inhibition, % at 4.98 µM | AID 624267, 2012 | CCF4 ratio; in the data active means inhibition above about 21%;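 further: 0% = vehicle only and 100% = reference blocker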
IDE act = human IDE activators in live cells, primary screen, fluorescence polarization, HEK cells, FAbeta-B substrate | Insulin-degrading enzyme (Homo sapiens), P14735 | FAbeta-B cleavage; 0% vehicle, 100% cell-free pure enzyme wells | activation, % at 5.96 µM | hit rate 0.073% among 340,000 | AID 493087, 2011;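 active means activation above the mean of all tested compounds plus 3 SD, set per screening campaign, cut at about 17% in these data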
Target sequence (P14735 whole entry, looked up): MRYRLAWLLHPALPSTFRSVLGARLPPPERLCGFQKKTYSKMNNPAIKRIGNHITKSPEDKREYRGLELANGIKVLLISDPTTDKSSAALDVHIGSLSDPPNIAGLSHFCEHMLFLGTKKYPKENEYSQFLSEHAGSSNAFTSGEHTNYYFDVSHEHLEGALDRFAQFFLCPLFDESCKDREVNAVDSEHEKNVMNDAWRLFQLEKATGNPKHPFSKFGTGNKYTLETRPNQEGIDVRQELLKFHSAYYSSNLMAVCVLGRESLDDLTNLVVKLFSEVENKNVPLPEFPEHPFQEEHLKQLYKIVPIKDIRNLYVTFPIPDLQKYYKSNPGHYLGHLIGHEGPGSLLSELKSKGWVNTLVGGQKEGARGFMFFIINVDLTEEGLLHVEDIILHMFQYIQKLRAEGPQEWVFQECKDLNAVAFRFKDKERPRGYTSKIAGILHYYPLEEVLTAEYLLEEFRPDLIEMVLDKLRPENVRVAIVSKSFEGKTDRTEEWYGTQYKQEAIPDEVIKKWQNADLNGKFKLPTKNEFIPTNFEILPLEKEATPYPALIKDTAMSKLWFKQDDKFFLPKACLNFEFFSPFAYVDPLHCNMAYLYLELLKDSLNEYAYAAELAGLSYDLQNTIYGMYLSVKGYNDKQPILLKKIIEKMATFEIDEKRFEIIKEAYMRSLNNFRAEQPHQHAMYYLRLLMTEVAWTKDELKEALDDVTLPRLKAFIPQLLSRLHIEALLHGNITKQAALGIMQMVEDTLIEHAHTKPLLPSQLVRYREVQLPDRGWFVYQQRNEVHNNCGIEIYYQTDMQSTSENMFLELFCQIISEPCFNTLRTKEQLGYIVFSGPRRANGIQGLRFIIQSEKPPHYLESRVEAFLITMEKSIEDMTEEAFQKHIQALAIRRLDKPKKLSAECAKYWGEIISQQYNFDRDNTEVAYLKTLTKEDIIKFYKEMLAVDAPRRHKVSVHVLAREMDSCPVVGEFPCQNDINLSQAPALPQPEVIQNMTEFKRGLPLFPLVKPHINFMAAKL
IDE cell inh = human IDE inhibitors in live cells, primary screen, fluorescence polarization, HEK cells, FAbetaB substrate; inhibition, % at 5.59 µM; FAbetaB cleavage; AID 434962, 2010; hit rate 0.41% among 320,000; Insulin-degrading enzyme (Homo sapiens), P14735;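 active means percent inhibition above the average of all tested compounds plus 3 SD, set per screening campaign, cut at about 16% in these data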;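 further: IDE supplied by intact live HEK cells; FP after avidin binding of uncleaved biotin substrate so inhibition keeps polarization high; 0% = DMSO wells and 100% = 60 µM reference IDE inhibitor Ii1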
NOD2 RIPK2 conf = NOD2-RIPK2 binding disruptors, retest, confirmation, fluorescence, CHO cells, BLA complementation, triplicate | CCF4 FRET | AID 624370, 2012 | shares compounds with NOD2 RIPK2 PPI | hit rate 70% among 1,200 | inhibition, % at 4.98 µM;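 active means mean inhibition across replicates above a set limit taken from the earlier primary screen, cut at about 21% in these data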;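 further: 0% = DMSO-only wells and the high end = clavulanate BLA-blocked wells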
NOD2 BLA counter = counter-screen for NOD2-RIPK2 interaction inhibitors: BLA reporter | shares compounds with NOD2 RIPK2 PPI | CHO BLA reporter, CCF4 FRET ratio, counterscreen | inhibition, % at 4.98 µM | hit rate 57% among 1,200;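 active means mean inhibition above the low-control mean inhibition plus three low-control SD, cut at about 11% in these data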;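 further: 0% = DMSO only wells and 100% = clavulanate high control wells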
Active calls of the source: *; · = not tested or not shown.

SMILES | TLR4 MyD88 comp | TLR9-MyD88 inh | NOD2 RIPK2 PPI | IDE act | IDE cell inh | NOD2 RIPK2 conf | NOD2 BLA counter
CCCCNc1c(-c2ccc(-c3ccc(C(C)=O)cc3)c(OC)c2)nc2cnccn12 | · | 9 | 23* | -6 | -2 | 21 | 30*
CCCCSCc1[nH]c(=O)[nH]c1C(=O)CCCCC(=O)OCC | 3 | 1 | -1 | 0 | -1 | · | ·
COc1ccc(C(C(=O)Nc2ccc3c(c2)OCCO3)n2c(=O)c(-c3cc4ccccc4[nH]3)nc3ccccc32)cc1 (stereo not drawn) | · | · | 45* | · | · | 43* | 65*
NS(=O)(=O)c1ccc(CCNC(=O)c2cccc(S(=O)(=O)N3CCc4ccccc43)c2)cc1 | · | -10 | -6 | · | · | · | ·
CC1=C(C)CS(=O)N(S(=O)(=O)c2ccccc2)C1 (stereo not drawn) | -1 | 7 | 3 | 3 | -3 | · | ·
CN(C)c1ccc(C=c2c3ccccc3n3c2cc(-c2ccc(Cl)cc2)[n+]3C)cc1 | · | -2 | 25* | -2 | · | 23* | 23*
Cc1onc(-c2ccccc2)c1CNS(=O)(=O)c1cccc(Br)c1 | · | 1 | 7 | 3 | 4 | · | ·
Cc1c(Cl)sn(-c2ccc(Cl)cc2)c1=O | 24 | 4 | 29* | -55 | · | 89* | 28*
Cn1cnc([N+](=O)[O-])c1S(=O)(=O)Oc1cccc2ccccc12 | · | 15 | 56* | -6 | · | 55* | 1
O=C(NCc1ccc2c(c1)OCO2)c1nc(S(=O)(=O)Cc2ccccc2F)ncc1Cl | · | 14 | 79* | -5 | 1 | 55* | 14*
CC(=O)Nc1ccc(S(=O)(=O)N2c3ccccc3C(C)=CC2(C)C)cc1 | -6 | 4 | 23* | 1 | 9 | 22* | -5
Cc1ccc(S(=O)(=O)NCCN2CCOCC2)c(C)c1C | -8 | -3 | 72* | 3 | 5 | -6 | -7
Cc1ccc(/C(O)=C2/C(=O)C(=O)N(CCCn3ccnc3)C2c2ccccn2)cc1 (stereo not drawn) | -2 | · | · | · | · | · | ·
CCOC(=O)CNc1c(-c2ccc(Cl)cc2)nc2cnccn12 | 6 | 4 | 28* | -3 | -4 | 25* | 24*
Nn1c(SCC(=O)Nc2ccccc2)nnc(Cc2ccccc2)c1=O | · | 2 | -2 | 6 | -4 | · | ·
N#CC(=C1C=CC(=NO)C(Cl)=C1)c1ccccc1 | · | · | 32* | · | · | 39* | 14*
CCS(=O)(=O)c1c([N+](=O)[O-])ncn1C | 5 | -6 | 1 | -1 | 0 | · | ·
Clc1ccc(-n2ncc3c(NCC4CCCO4)ncnc32)cc1 (stereo not drawn) | -1 | 8 | -8 | 2 | 7 | · | ·
Cc1nc2cc(NC(=O)Nc3ccc(N4CCOCC4)cc3)ccc2n1C | -13 | 9 | -2 | 3 | -2 | · | ·
Cc1nc2ccccc2nc1OCC(=O)Nc1cc(C(F)(F)F)ccc1N1CCOCC1 | -15 | -4 | 3 | 1 | -2 | · | ·
Cc1cccc(CS(=O)(=O)c2ncc(Cl)c(C(=O)Nc3nnc(C(C)C)s3)n2)c1 | · | 11 | 41* | 5 | 1 | 35* | 28*
O=[N+]([O-])c1cccnc1S(=O)(=O)c1ccccc1 | · | 0 | 18 | -1 | -1 | · | ·
CC(=O)NCCN=C(C)c1sc2ccccc2c1O | -4 | -3 | -1 | -1 | 8 | · | ·
O=C(CNC(=O)c1cccc([N+](=O)[O-])c1)OCCCC(=O)c1ccc(F)cc1 | · | -1 | 26* | 0 | 6 | -8 | -4
COCC(=O)Nc1nc2n(n1)C(c1ccc(OC)cc1)CC(c1ccc(OC)cc1)N2 (stereo not drawn) | 7 | -4 | -1 | 2 | · | · | ·

Screening results deposited in PubChem by The Scripps Research Institute Molecular Screening Center.
